Results reported in ChEMBL document CHEMBL3988442, “University of Dundee, Small-Polar-MMV Screening Library” (2021).
In all, about 48,000 compounds went through this assay and about 13,000 (27%) showed an effect of 50% or more. The list shows a part of the results.

system: Wolbachia pipientis; test: Anti-Wolbachia Cell-Based Screen; assay type: functional; set-up: scale not given: in the data most compounds retested in dose-response had high values; conditions: 5 µM

Row | Compound | Percent Effect [%]
1 | CCc1nccc(CN2CCC(CNC(=O)[C@H]3CC[C@H](C)CC3)C2)n1 (stereo partly drawn) | -6.322
2 | COCC(=O)N1C[C@H]2CCCC(OCc3cccnc3)[C@H]2C1.O=C(O)C(F)(F)F (stereo partly drawn) | -11.84
3 | N#Cc1ccc(SCCC(=O)O)cc1 | -2.439
4 | CCC(C)N(Cc1ccc(C)cc1)Cc1c[nH]c(C)n1 (stereo not drawn) | 14.09
5 | Cc1ccc(-c2cc(CNC(=O)N3CCC(CO)CC3)on2)cc1 | 6.064
6 | Cc1cc(=O)n2ncnc2n1CC(O)c1ccc(F)cc1F (stereo not drawn) | -38.21
7 | Cn1cc(C2CCCN2C(=O)CCCOCc2ccccc2)cn1 (stereo not drawn) | 2.254
8 | Cn1cc(C(O)CNC(=O)c2cc(Br)ccc2Cl)cn1 (stereo not drawn) | 133.1
9 | COc1cccc(Cl)c1C(C(=O)O)N(C)Cc1nnc(C)o1 (stereo not drawn) | 7.233
10 | CN1CCCC(c2cccc(CCC(=O)NCc3ccccn3)n2)C1 (stereo not drawn) | 93.1
11 | CCc1cnc(CN(C)C(C)C(=O)N2CCc3ccccc3C2)s1 (stereo not drawn) | -7.357
12 | CC(C)=CCN1CCN(Cc2nccn2C)[C@H]2CS(=O)(=O)C[C@H]21 | 99.3
13 | O=C(O)C(F)(F)F.O=C1COC2(COCCN(c3ccccn3)C2)CN1c1cccc(F)c1 (stereo not drawn) | -5.368
14 | CNS(=O)(=O)Cc1cccc(CNCc2ccsc2)c1 | -11.11
15 | O=C(CC1CC1)N1CCC2(CCCN(c3ncccn3)C2)CC1 | -10.65
16 | O=C(CNCCn1cccn1)NCC1(c2ccccc2)CC1 | -4.744
17 | COc1ccc(CN2CCO[C@H]3CN(C(=O)C4CC4)CC[C@H]3C2=O)cc1 | -3.017
18 | O=C(Cn1ccc2ccccc21)N1CCC(Oc2cnccn2)CC1 | 0.2299
19 | CCc1csc(CNc2cc(C)nc(-c3cccnc3)n2)n1 | 113.3
20 | Cn1cc(CN2C[C@H]3CCC[C@@H](CNc4nccn4C)[C@H]3C2)cn1.O=C(O)C(F)(F)F | -10.56
21 | CCCN(C)S(=O)(=O)NC(=O)c1ccc(CC)o1 | 14.97
22 | CC(=O)N1N=C(c2ccco2)OC1C(=O)N(CC(C)C)CC(C)C (stereo not drawn) | 91.49
23 | Cc1ccc(NC2(C(=O)NCCCN)CCCC2)cc1 | -6.352
24 | N#Cc1nccnc1N1CCC(CSc2ccccc2)C1 (stereo not drawn) | -2.144
25 | CCn1cc2c(n1)C(COCC1CC1)CN(C(=O)c1ccco1)C2 (stereo not drawn) | 0.7054
26 | COc1ccc(C2CC(=O)Oc3cc(C)[nH]c(=O)c32)cc1 (stereo not drawn) | 5.191
27 | CCc1nc(NS(=O)(=O)c2ccc(F)cc2Cl)no1 | 2.388

Row | Compound | Percent Effect [%]
28 | O=C(CCC1CCN(C(=O)c2cc[nH]c2)CC1)NCc1cccc(Cl)c1 | 14.78
29 | CC(C)c1nnc(NC(=O)CCc2cc(F)ccc2F)[nH]1 | -72.05
30 | CCOCC(O)CN1CCN(C(=O)c2ccc(OC)cc2F)CC1 (stereo not drawn) | 5.863
31 | O=C(NCC(O)c1ccc(F)c(F)c1)c1ccccc1F (stereo not drawn) | -40.57
32 | Cc1cc(C(C)NC(=O)CCN2C(=O)c3ccccc3C2=O)c(C)o1 (stereo not drawn) | -2.425
33 | Cc1ccc(C(C)NC(=O)N2CCN(S(C)(=O)=O)CC2)o1 (stereo not drawn) | 16.96
34 | Cc1n[nH]c(C)c1-c1cc(-c2cccc(O)c2)nc(N)c1C#N | 88.86
35 | CCCc1nccn1-c1ccncc1 | 13.78
36 | Cc1cc(C(=O)N2CCCC(c3nncn3C)C2)no1 (stereo not drawn) | 92.93
37 | CC(C)n1cc(CN2CCCN(C(=O)C3CCOC3)CC2)cn1 (stereo not drawn) | 103.2
38 | CC(C)NC(=O)c1nc2c(s1)CCCN2c1ccccc1 | 7.229
39 | Cc1nc(C)n(C2CCCN(C(=O)c3sccc3C3CC3)C2)n1 (stereo not drawn) | -8.521
40 | Cc1[nH]ncc1CCCNC(=O)N1CCCC(c2nncn2C)C1 (stereo not drawn) | 131.8
41 | CC(O)CN1CCC(CN(C)Cc2ccc(C#N)cc2)CC1 (stereo not drawn) | -6.641
42 | Cc1ccccc1C1(CNC(=O)c2ccc(S(C)(=O)=O)cc2)CC1 | 72.54
43 | COc1ccccc1C1(CNc2snc(Cl)c2C#N)CCOCC1 | -1.634
44 | COCCn1cnnc1CN(C)c1nc(N)ncc1C | 15.34
45 | Cc1csc(C2CCCN(C(=O)c3cc(Cl)c[nH]3)C2)n1 (stereo not drawn) | -0.3257
46 | CNC(=O)C(C)CNC(=O)c1coc(COc2cccc(F)c2F)n1 (stereo not drawn) | -14.56
47 | CCn1nc(C)c(C(=O)N2C[C@@H](CN(C)CCOC)[C@@H](CO)C2)c1C | 114
48 | CN1C(=O)COc2ccc(C(=O)Cn3cnc4ccccc4c3=O)cc21 | 102.3
49 | O=c1nc(SCc2ccncc2)c2c(n1CCO)CCC2 | 3.515
50 | CC(C)c1nccn1-c1nccnc1C1CCCN1Cc1cccnc1 (stereo not drawn) | 125.6
51 | CN1CC2(CCN(C(=O)c3ccc(=O)n(C)c3)CC2)CC1=O | 119.6
52 | Cc1nc(C2CCCN2Cc2nc(C)c(C)o2)no1 (stereo not drawn) | -0.5484
53 | COc1cccc(OC)c1-c1ccnc2cc(CC(=O)NC(C)C)nn12 | 87.37
